The results in this text go back to PubChem BioAssay AID2540 (Sanford-Burnham Center for Chemical Genomics, 2010).

The whole screen tested about 330,000 compounds, of which about 4,100 (1.2%) were called active. Rule as the data show it: active = inhibition above about 50%; inactive = the rest. The entries come from a sample that favours actives as a whole.

In general, inhibition refers to the relative decrease from the control value, in per cent.

The target in this experiment is Sentrin-specific protease 8 (Homo sapiens) (UniProt Q96LD8). Kind of experiment: SENP8 protease inhibitors, primary screen, biochemical, luminescence (AID 2540). Conditions: purified SENP8, Z-RLRGG-aminoluciferin cleavage, at 10 µM, stronger effect = higher value.
Sequence of Sentrin-specific protease 8 (Homo sapiens) (Q96LD8 whole entry, looked up): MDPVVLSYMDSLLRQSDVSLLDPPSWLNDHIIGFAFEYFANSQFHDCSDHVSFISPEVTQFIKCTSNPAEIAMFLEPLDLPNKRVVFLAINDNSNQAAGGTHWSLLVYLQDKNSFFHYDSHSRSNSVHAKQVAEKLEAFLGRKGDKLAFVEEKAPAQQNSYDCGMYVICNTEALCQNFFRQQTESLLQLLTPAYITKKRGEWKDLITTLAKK
For the molecule `CCCn1c(C)cc(/C=C(\C#N)C(=O)OCC(=O)Nc2cc(OC)c(OC)c(OC)c2)c1C`, the inhibition is 1.35% (inactive). On to `Cc1c(Cl)cccc1NC(=O)NCc1ccc(C)n1C`, for which the inhibition is -0.511% (inactive). The same measure for `O=[N+]([O-])c1ccc2oc(-c3cccc(O)c3)nc2c1`: 84.7% (active); for `NC1=NC(=O)C(Cc2cccc(Cl)c2)S1` (configuration not stated): -2.31% (inactive). The figure for `COc1ccc(-c2sc3ccccc3c2-c2ccc(OCCN3CCOCC3)cc2)cc1` is 8% (inactive); for `CC(C)CC(=O)N/C(N)=N/c1nc2ccccc2s1` it is 17% (inactive). The figure for `COC(=O)c1ccc(/C=C/c2c(-c3ccc(OC)cc3)sc3ccccc23)cc1` is -2.53% (inactive).

Turning to `CCc1ccc(NC(=O)N2CCc3ccccc3C2)cc1`, the inhibition is -3.45% (inactive).

As for `Cc1nn(CC(=O)Nc2ccc(F)cc2)c(=O)c2ccccc12`, the inhibition was 1.21% (inactive).

Turning to `CCOC(=O)c1ccc(NC(=O)c2c(NCc3ccccc3)[nH]c(=O)[nH]c2=O)cc1`, the inhibition was 0.312% (inactive). The figure for `CCCC(=O)Nc1cccc(NC(=S)NC(=O)C(C)Oc2ccc(Cl)cc2Cl)c1` (configuration not stated) is -4.44% (inactive); for `N#CCCN(C(=O)COC(=O)c1ccc2c(c1)OCCO2)c1ccccc1` it is 10% (inactive); for `Cc1cc(C(=O)N/N=C\C(Br)=C\c2ccccc2)c(C)o1` it is 38.8% (inactive). The same measure for `O=C(COC(=O)c1ccncc1)Nc1ccc2c(c1)OCO2`: 8.05% (inactive); for `CCOC(=O)c1ccc(Nc2cc(C)nc3nc(C)nn23)cc1`: 7.18% (inactive).

As for `COc1ccc(C2OCC3(CO2)SC(=O)NC3=O)cc1OC` (configuration not stated), the inhibition was -5.03% (inactive). The figure for `CC(C)CCN1C(=O)c2ccc(C(=O)Nc3cccc(S(N)(=O)=O)c3)cc2C1=O` is -8.58% (inactive); for `CCCCCC(=O)N1CCN(S(=O)(=O)c2ccc3c(c2)OCCCO3)CC1` it is 0.168% (inactive).

In the case of `O=C(Nc1ccc(N2CCOCC2)cc1)c1ccc2c(c1)OCO2`, the inhibition is 12.3% (inactive).

Regarding `Cc1cc(N/C=C\C(=O)c2ccc(Cl)c(Cl)c2)no1`, the inhibition was -16.9% (inactive). The figure for `Cc1ccc(N/C=C/C(=O)c2ccccc2)cc1C` is 88.8% (active). The figure for `C=CCSc1nnc(Cn2c(=O)sc3ccccc32)n1C` is -1.6% (inactive); for `O=C(COC(=O)c1ccncc1)c1ccccc1` it is -23.2% (inactive); for `CC(=O)N1CC2(C)CN(C(C)=O)CC(C)(C1)C2=O` it is 1.73% (inactive). The same measure for `Cc1nonc1C(=O)N/N=C/c1ccc(O)cc1`: 97.5% (active); for `O=C(Nc1ccn(Cc2ccccc2F)n1)c1ccc(COc2ccc(Cl)cc2Cl)o1`: 8.53% (inactive).

For `O=C(NCC1CCCO1)c1cc2c(s1)CCCC2` (configuration not stated), the inhibition is 0.761% (inactive).

Consider `CCCOC(=O)c1c(NC(=O)c2cnn3c2NC(c2ccccc2)CC3C(F)(F)F)sc2c1CCCC2` (configuration not stated), for which the inhibition is -1.5% (inactive). The same measure for `COc1ccc(C(=O)Nc2cc(C)ccc2NC(=O)COc2ccccc2)cc1`: -2.67% (inactive).

As for `C[C@H](NC(=O)c1ccccc1Cl)C(=O)OCC(=O)N1CCN(c2ccccc2)CC1`, the inhibition was 2.29% (inactive). For `COC(=O)CSc1ncnc2c1cnn2-c1ccc(C)cc1C`, the inhibition is 6.59% (inactive).

With `NC(=O)CC[C@@H]1NC(=O)[C@@H]2CCCN2C(=O)c2cc([N+](=O)[O-])cc(F)c2NCCC[C@@H](C(N)=O)NC1=O`, the inhibition was -2.54% (inactive). The same measure for `O=C(O)c1ccc(/C=N/Nc2nc(N3CCCCC3)nc(N3CCCCC3)n2)cc1`: -10.8% (inactive). The same measure for `CCn1c(CC(=O)Nc2ccccc2)nnc1SCC(=O)N1CCOCC1`: 3.84% (inactive). The same measure for `Cc1ccc(-c2nc(-c3ccncc3)no2)c(C)c1`: 42.8% (inactive); for `N/C(=N\OC(=O)c1ccc([N+](=O)[O-])cc1)c1ccccn1`: 89.6% (active). Turning to `COC(=O)c1ccc(NC(=O)Nc2ccc(C)cc2)cc1`, the inhibition is -16% (inactive).

In the case of `COc1ccc(C(=O)COC(=O)c2ccc([N+](=O)[O-])s2)cc1OC`, the inhibition is 61.6% (active).

As to `CN1CCN(c2ccc(NC(=O)c3ccc4c(c3)OCCO4)cc2Cl)CC1`, the inhibition was 3.49% (inactive). The figure for `COc1ccc(/C=N/OCC(=O)N(Cc2ccccc2)c2ccccc2C(=O)O)cc1` is -0.249% (inactive). The figure for `COc1cc(/C=C(\C#N)c2nc3c(s2)CC(C)CC3)ccc1O` (configuration not stated) is -4.73% (inactive); for `COc1cccc(/C=N\Nc2nncc(-c3ccccc3)n2)c1` it is -14.9% (inactive); for `Cc1ccc(N2CC(C(=O)Nc3cc(Cl)ccc3-n3cncn3)CC2=O)cc1` (configuration not stated) it is 10.6% (inactive). Take `O=C(C[C@@H]1C/C=C\CCC(=O)OC[C@@H]2CCCN2C1=O)NCCO`: the inhibition is -14.7% (inactive). In the case of `CSc1nnc2ccc(-c3ccc(C)cc3)nn12`, the inhibition was -14.2% (inactive). The same measure for `CCN1C(=O)c2cccc3c(N)ccc1c23`: 83.8% (active). The figure for `Cc1ccc(S(=O)(=O)N2CCCCC2)cc1C(=O)N1CCN(CCO)CC1` is 4.2% (inactive).

As for `COc1cc(C#Cc2ccc3cc(CCCO)oc(=O)c3c2)cc(OC)c1`, the inhibition is 69.6% (active). The same measure for `Cc1ccccc1NS(=O)(=O)CCCCC(Cl)(Cl)Cl`: 7.88% (inactive); for `COCCCN(C(=O)CSCc1ccc(C)cc1)c1c(N)n(Cc2ccccc2)c(=O)[nH]c1=O`: -5.5% (inactive). The same measure for `O=C1c2ccccc2C(=O)N1CCC#Cc1ccc2cc(C3(O)CCCCC3)oc(=O)c2c1`: -2.91% (inactive); for `CC12CCC(=O)N1C(C(=O)Nc1ccc(F)c(F)c1F)CS2` (configuration not stated): -5.83% (inactive); for `O=C(COC(=O)c1c2c(nc3ccccc13)CCCC2)c1ccc(Br)s1`: -1.41% (inactive).

`CC(C)NC(=S)NN=C1CCCCCCCCCCC1`: the inhibition is -4.77% (inactive).

As for `CCCn1c(CCNc2nc(-c3ccc(OC)cc3)cs2)nc2ccccc21`, the inhibition was 1.24% (inactive). The figure for `COc1cc(/C=C/C(=O)O)cc(S(=O)(=O)Nc2ccccc2C(=O)NCCc2ccccc2)c1OC` is 0.693% (inactive); for `C/C(=N\NC(=O)c1ccc(C)cc1)C1C(=O)c2ccccc2C1=O` it is 86.8% (active). Regarding `CCN(CC)CCn1c2c(c(SCC(=O)Nc3nc4ccccc4s3)nc1=O)CCCC2`, the inhibition was 3.66% (inactive).

With `COc1ccccc1OCc1nc2ccccc2s1`, the inhibition is 94.1% (active). As to `O=C(Nc1sc2c(c1-c1nc3ccccc3[nH]1)CCCC2)C1CC1`, the inhibition is -0.363% (inactive). As for `O=C(CCNC(=O)c1ccccc1Cl)NCc1ccco1`, the inhibition was -2.13% (inactive). The figure for `CCCNC(=O)COc1coc(CN2CCN(Cc3ccccc3)CC2)cc1=O` is -2.92% (inactive). In the case of `O=C(N/N=C/c1sc(N2CCCCC2)nc1-c1cccs1)c1cccnc1`, the inhibition was -8.56% (inactive). The figure for `CC(=O)c1ccc(NC(=O)c2ccc3c(Cl)c4c(nc3c2)CCCC4)cc1` is -0.476% (inactive); for `c1c2c(cc3sc(N4CCCCC4)nc13)OCCO2` it is 96.5% (active). Consider `C=CCNC(=S)N1CCN(CCN=Cc2c(C)[nH]n(-c3ccc([N+](=O)[O-])cc3)c2=O)CC1`, for which the inhibition was 61.4% (active). The same measure for `CC(=O)c1ccccc1NC(=O)CC1(CC(=O)O)CCCCC1`: 1.06% (inactive). Take `Cc1ccc(-c2nc3ccccc3[nH]2)cc1N`: the inhibition is 87.1% (active). The same measure for `Fc1ccc2nc(-c3ccccc3)nc(SCc3nnc(-c4ccccc4)o3)c2c1`: 9.5% (inactive); for `COc1cccc(C(=O)Nc2ccc(N3CCCC3)cc2)c1`: 96.4% (active). Regarding `O=C(Nc1ccc(NC(=O)c2ccc3c(c2)OCO3)cc1)c1cccc(Cl)c1`, the inhibition was -4.6% (inactive). `CSCc1ccc(C(=O)Nc2cc(C)cc(C)c2)cc1`: the inhibition was 72.8% (active). As for `O=C(Nc1nnc(S(=O)(=O)N2CCCCCC2)s1)c1cccc(Br)c1`, the inhibition was 71.5% (active). The same measure for `Cn1cccc1Cc1nnc(SCC(=O)NCc2ccc3c(c2)OCO3)n1CCc1ccccc1`: 2.69% (inactive); for `Cc1cc(C)cc(-c2nnc(SCC(=O)NC3CC3)o2)c1`: -2.18% (inactive). The figure for `CN(C)C(=O)c1ccc(NC(=O)COC(=O)c2cc3c(s2)CCCCC3)cc1` is -5.57% (inactive); for `O=C(Nc1ccccc1)OCc1cn(-c2ccc(Cl)cc2)nn1` it is -2.31% (inactive); for `COc1cc(/C=N/NC(=O)CCc2n[nH]c(=O)[nH]c2=O)ccc1O` it is 1.52% (inactive). The figure for `COC(=O)c1cccc(N(CC(=O)NCC2CCCO2)C(=O)CCC(=O)Nc2cc(C)on2)c1` (configuration not stated) is -7.21% (inactive); for `Cc1ccc(NC(=O)CSCC(=O)Nc2sccc2C#N)cc1` it is 10.4% (inactive).

Consider `COc1ccc(C(=O)Nc2ccc3c(c2)OCO3)cc1OC`, for which the inhibition is 77.5% (active). The figure for `CC(C)Oc1ccc(Oc2ccc(C(F)(F)F)cn2)cc1` is -8.39% (inactive); for `Brc1ccc(-c2nnc(-c3ccccc3)o2)o1` it is 35.5% (inactive); for `CC(C)(C)c1cc(C(=O)N/N=C/c2ccc([N+](=O)[O-])s2)n[nH]1` it is 20.8% (inactive). The figure for `COC(=O)Cc1ccc(OCC(=O)NC2CCCC2)cc1` is -7.77% (inactive); for `CN(C(=O)c1cc2c(=O)n3ccccc3nc2s1)C1CCCCC1` it is -2.55% (inactive). With `Clc1ccc(-c2cc(C3CCNCC3)[nH]n2)c(Cl)c1`, the inhibition is 0.621% (inactive). The same measure for `O=C(COC(=O)c1ccc2c(c1)OCCO2)NCc1ccccc1Cl`: -14.4% (inactive). As to `CC(C)[C@@H]1NC(=O)c2cc([N+](=O)[O-])cc(I)c2NCCC[C@@H](C(=O)NC(CC(=O)O)C(N)=O)NC(=O)[C@H](CO)NC1=O` (some centres not stated), the inhibition was 3.05% (inactive). `Cc1ccc(NS(=O)(=O)c2ccc(C(C)C)cc2)cc1S(=O)(=O)N1CCOCC1`: the inhibition was -8.64% (inactive). The same measure for `COc1ccc(N=C(C)c2sc3ccccc3c2O)cc1`: 74% (active); for `Oc1ccccc1-c1cc(-c2ccc(Cl)cc2)n[nH]1`: 89.8% (active); for `CC1(C)C/C(=N/Nc2ccc([N+](=O)[O-])cc2[N+](=O)[O-])C(C)(C)O1`: -5.03% (inactive). The same measure for `O=c1[nH]c(CN2CCOCC2)nc2scc(-c3ccccc3)c12`: 1.83% (inactive). The figure for `Cc1[nH]n(-c2ccc([N+](=O)[O-])cc2)c(=O)c1C=NCCN1CCN(C(=O)c2ccccc2F)CC1` is 64.8% (active); for `CC(Sc1nnc(-c2cccs2)n1C1CC1)C(=O)NCC1CCCO1` (configuration not stated) it is -0.203% (inactive); for `CCC1Nc2ncnc(N3CCN(c4ccccc4)CC3)c2N(Cc2ccc(Cl)cc2)C1=O` (configuration not stated) it is -14% (inactive).
